We go through 34 compounds from PubChem BioAssay (Tox21).

Records with an inconclusive call do not appear. Values without a mark were called inactive. Active and inactive are the calls of the source. Calls follow the shape of the dose curve; as a rule, active = well fitted curve in the direction sought with a large enough effect in the repeat runs; inconclusive = weak or mixed curves; inactive = no such curve, though single readings can be large; an effect the other way counts as inactive or inconclusive.
% is scaled to controls: 0 for no effect and ±100 for the full control effect; potency is read from the fitted curve at half-maximal effect.

System in one experiment: not listed separately
Nature of the experiment: qHTS assay to identify aromatase inhibitors - cell viability counter screen (AID 743084).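 Also: cells stimulated with testosterone during compound exposure; nearly all actives have a fitted effect of over 55% in size.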 The settings on record: MCF-7 aro ERE viability, CellTiter-Fluor, 24 h; series mostly up to 70.3 µM; activity change, negative = cytotoxicity: at the top concentration.
On to `CCCCCCCCCCCCOCCCN`, for which the “activity change, negative = cytotoxicity” value was 3.88%.
Turning to `C=CCOc1ccc(CC(=O)O)cc1Cl`, the “activity change, negative = cytotoxicity” value is 18.1%.
Still for that read-out and setting: next, `O=P(O)(O)OC[C@H]1O[C@](O)(COP(=O)(O)O)[C@@H](O)[C@@H]1O`: 11.9%; `CC(=O)O[C@]1(C(C)=O)CC[C@H]2[C@@H]3CCC4=CC(=O)CC[C@]4(C)[C@@]3(F)[C@@H](O)C[C@@]21C`: 2.77%.
The same measure, in the same setting: next, `CCN(CC)CCC(=O)N1c2ccccc2Sc2ccc(C(F)(F)F)cc21`: -18.3%; `CCCCC(=O)N(Cc1ccc(-c2ccccc2-c2nn[nH]n2)cc1)[C@@H](C(=O)O)C(C)C`: 8.07%.
On to `CN=C1C=CC(=C(c2ccc(N(C)C)cc2)c2ccc(N(C)C)cc2)C=C1`, for which the Potency was 6.68 µM (active).
As to `CCCCCCCCCCCC(=O)N(CCO)CCO`, the “activity change, negative = cytotoxicity” value was -4.87%.
Still for that read-out and setting: next, `O=C(O)c1cc(N=Nc2ccc(O)c(C(=O)O)c2)ccc1O`: -15%.

The next experiment deals with Aryl hydrocarbon receptor (Homo sapiens) (UniProt P35869). Nature of the experiment: qHTS assay to identify small molecule that activate the aryl hydrocarbon receptor (AhR) signaling pathway (AID 743085). Also: nearly all actives have a fitted effect of over 15% in size.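 As to activation: HG2L7.5c1 human HepG2 liver cells with stably integrated DRE-driven firefly reporter.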 The settings on record: HepG2 AhR-luc (HG2L7.5c1), luciferase, 24 h; series mostly up to 70.3 µM; activation: at the top concentration. In a few lines: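 Luminescence (ONE-Glo) from a dioxin-responsive-element luciferase reporter in HG2L7.5c1 HepG2 cells after 24 hr compound exposure at 37C; viability measured by CellTiter-Fluor fluorescence beforehand.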
Chain of Aryl hydrocarbon receptor (Homo sapiens) (P35869 whole entry, looked up): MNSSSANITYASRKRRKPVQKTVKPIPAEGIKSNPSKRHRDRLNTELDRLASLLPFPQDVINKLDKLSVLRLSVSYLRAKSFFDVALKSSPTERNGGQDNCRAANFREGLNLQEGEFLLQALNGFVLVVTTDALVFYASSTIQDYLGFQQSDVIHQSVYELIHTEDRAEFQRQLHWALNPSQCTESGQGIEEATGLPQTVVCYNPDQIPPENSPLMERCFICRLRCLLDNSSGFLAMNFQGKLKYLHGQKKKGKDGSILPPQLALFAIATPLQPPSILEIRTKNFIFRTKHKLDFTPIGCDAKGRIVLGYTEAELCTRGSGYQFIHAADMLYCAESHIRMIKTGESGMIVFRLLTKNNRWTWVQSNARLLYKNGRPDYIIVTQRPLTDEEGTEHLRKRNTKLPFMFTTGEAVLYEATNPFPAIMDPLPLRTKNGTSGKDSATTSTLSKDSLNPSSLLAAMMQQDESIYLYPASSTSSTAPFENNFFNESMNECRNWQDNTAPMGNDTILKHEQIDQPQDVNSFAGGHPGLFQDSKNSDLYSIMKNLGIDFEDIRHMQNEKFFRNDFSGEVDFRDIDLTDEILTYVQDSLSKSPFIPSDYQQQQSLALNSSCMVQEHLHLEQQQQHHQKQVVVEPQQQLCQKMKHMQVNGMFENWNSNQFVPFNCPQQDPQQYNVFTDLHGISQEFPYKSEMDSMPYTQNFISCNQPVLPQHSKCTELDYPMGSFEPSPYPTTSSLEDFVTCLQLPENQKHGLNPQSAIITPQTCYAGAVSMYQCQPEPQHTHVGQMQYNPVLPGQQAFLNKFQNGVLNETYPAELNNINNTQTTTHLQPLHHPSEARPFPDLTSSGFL
Background: In qHTS, concentration-response curves come from the screen itself.
Consider `CC(=O)N=c1sc(S(N)(=O)=O)nn1C`, for which the “activation” value was -0.364% [at 32.5 µM].
Take `C[N@+]12CCCC[C@@H]1CCC(=C(c1cccs1)c1cccs1)C2`: the “activation” value was -3.48%.
In the case of `C/C1=C2N=C(/C=C3N=C(/C(C)=C4\[N-][C@@](C)([C@@H]5N=C1[C@](C)(CCC(=O)NCC(C)OP(=O)(O)O[C@H]1[C@@H](O)[C@@H](n6cnc7cc(C)c(C)cc76)O[C@@H]1CO)[C@H]5CC(N)=O)[C@@](C)(CC(N)=O)[C@@H]4CCC(N)=O)[C@@](C)(CC(N)=O)[C@@H]\3CCC(N)=O)C(C)(C)[C@@H]/2CCC(N)=O.CC(=O)O.[Co]` (some centres undefined), the “activation” value was -4.51%.
Same read-out and setting: to `CC1(C)S[C@@H]2[C@H](NC(=O)C(C(=O)O)c3ccsc3)C(=O)N2[C@H]1C(=O)O` (some centres undefined) belongs 0.104%; to `CCCCC/C=C\CCC(=O)N[C@H]1[C@H](Oc2c3cc4cc2Oc2ccc(cc2Cl)[C@@H](O[C@@H]2O[C@H](CO)[C@@H](O)[C@H](O)[C@H]2NC(C)=O)[C@@H]2NC(=O)[C@H](NC(=O)[C@@H]4NC(=O)[C@H]4NC(=O)[C@@H](Cc5ccc(c(Cl)c5)O3)NC(=O)[C@H](N)c3ccc(O)c(c3)Oc3cc(O)cc4c3)c3ccc(O)c(c3)-c3c(O[C@H]4O[C@H](CO)[C@@H](O)[C@H](O)[C@@H]4O)cc(O)cc3[C@@H](C(=O)O)NC2=O)O[C@H](CO)[C@@H](O)[C@@H]1O`, -0.599%; to `O=C(O)C1=C(CSc2nnnn2CS(=O)(=O)O)CS[C@@H]2[C@H](NC(=O)[C@H](O)c3ccccc3)C(=O)N12`, -1.06%.
As to `CCOc1ccc(N=Nc2ccc(N)cc2N)cc1`, the Potency was 0.944 µM (active).
Regarding `O=C(O)[C@H]1/C(=C/CO)O[C@@H]2CC(=O)N21`, the “activation” value was -0.0241%.
In the case of `CNCC(O)c1ccc(OC(=O)C(C)(C)C)c(OC(=O)C(C)(C)C)c1` (centres undefined), the “activation” value is 0.275% [at 32.5 µM].
Same read-out and setting: to `CCOC(=O)O[C@]1(C(=O)COC(=O)CC)CC[C@H]2[C@@H]3CCC4=CC(=O)C=C[C@]4(C)[C@H]3[C@@H](O)C[C@@]21C` belongs 2.1% [at 32.5 µM]; to `CC[C@H](C)[C@@H]1NC(=O)[C@H](Cc2ccc(O)cc2)NC(=O)[C@@H](N)CSSC[C@@H](C(=O)N2CCC[C@H]2C(=O)N[C@@H](CC(C)C)C(=O)NCC(N)=O)NC(=O)[C@H](CC(N)=O)NC(=O)[C@H](CCC(N)=O)NC1=O`, -1.12%; to `NS(=O)(=O)c1cc2c(cc1Cl)NC(Cc1ccccc1)NS2(=O)=O` (centres undefined), 0.254%.
Same read-out and setting: next, `C[N+]1(C)[C@@H]2CC(OC(=O)C(O)(c3cccs3)c3cccs3)C[C@H]1[C@@H]1O[C@@H]12` (some centres undefined): -0.847%; `CC(C)[C@@H]1CC[C@@H](C)C[C@H]1OC(=O)c1ccccc1O`: -2.66%; `CC(C)[C@@H](N)C(=O)O`: 0.0348%.
Turning to `CC(C)(C)CC(C)(C)c1cc(Cc2cc(C(C)(C)CC(C)(C)C)cc(-n3nc4ccccc4n3)c2O)c(O)c(-n2nc3ccccc3n2)c1`, the “activation” value was -1.62%.
Consider `COc1ccc(C[C@H](C)NC[C@@H](O)c2ccc(O)c(NC=O)c2)cc1`, for which the “activation” value is -2.03%.
For `CCCCCCCCCCCCCCCC(=O)OCC(COC(=O)CCCCCCCCCCCCCCC)OC(=O)CCCCCCCCCCCCCCC`, the “activation” value was -1.44%.
Consider `CCOC(=O)[C@H](CS)NCCN[C@@H](CS)C(=O)OCC`, for which the “activation” value is -0.0046%.
The same measure, in the same setting: to `CCN(CC)CCOCCOC(=O)C(CC)(CC)c1ccccc1` belongs -1.26%; to `CC(=O)N(CC(C)C(=O)O)c1c(I)cc(I)c(N)c1I` (centres undefined), -1.82% [at 32.5 µM]; to `O=C(O)c1ccc(NC(=O)[C@H](Cc2ccc(O)cc2)NC(=O)c2ccccc2)cc1`, -0.67%.
The same measure, in the same setting: next, `CC(=O)Nc1ccc(OC(=O)c2ccccc2O)cc1`: 1.99%.
With `FC(F)(F)C(F)(F)C(F)(F)C(F)(F)C(F)(F)C(F)(F)F`, the “activation” value is 0.142%.
Take `O=C(OC[C@H]1O[C@](O)(COC(=O)c2cccnc2)[C@@H](OC(=O)c2cccnc2)[C@@H]1OC(=O)c1cccnc1)c1cccnc1`: the “activation” value is -1.06%.
